PubChem BioAssay (EPA / NIEHS)
Active and inactive are the calls of the source. Rule for the calls: active = hit-call score of the fitted dose curve at least 0.9, where 1 is the maximum; inactive = score below 0.9.

Assay: Tanguay_ZF_120hpf_MUSC: Oregon State University Tanguay Lab 120 Hour Post-fertilization zebrafish Assay for Muscle Malformation (AID 2284401)
Procedure, shortened: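 Dechorionated Tropical 5D wild-type zebrafish embryos exposed statically from 6 to 120 hpf at 28C, one per well, in 0.64% DMSO. Muscle malformation scored present/absent by brightfield microscopy at 120 hpf, fitted against DMSO.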

SMILES	outcome
O=S(=O)(O)CCC(F)(F)C(F)(F)C(F)(F)C(F)(F)C(F)(F)C(F)(F)F	inactive
O=C(CC(=O)C(F)(F)C(F)(F)C(F)(F)F)c1cccs1	inactive
O=P(O)(O)CCC(F)(F)C(F)(F)C(F)(F)C(F)(F)C(F)(F)C(F)(F)C(F)(F)C(F)(F)F	inactive
O=C(O)C(F)(F)C(F)(F)F	inactive
